Holding throughout (conditions): mRNA level, 48 h; actives raise or lower the signal
Read-out in experiment [1]: Cytochrome P450 (CYP2B6), CYP2B6 (gene 1555)
Briefly: LTEA_HepaRG_CYP2B6: Life Technologies and Expression Analysis (LTEA) Assay for Cytochrome P450 (CYP2B6) using HepaRG (AID 2283481). The procedure, abridged: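 Human HepaRG, 48 h dosing, 0.5% DMSO vehicle, top dose 100 uM. CYP2B6 transcript by qRT-PCR, housekeeping-normalized, bidirectional curve fit.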

Read-out in experiment [2]: CYP2C8 (gene 1558)
Briefly: LTEA_HepaRG_CYP2C8: Life Technologies and Expression Analysis (LTEA) Assay for CYP2C8 using HepaRG (AID 2283483). The procedure, abridged:
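HepaRG (human liver line), 48 h chemical exposure, 8-pt half-log series from 100 uM, 0.5% DMSO vehicle. Readout: CYP2C8 transcript by qRT-PCR, housekeeping-normalized. Bidirectional fit vs DMSO baseline.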

Read-out in experiment [3]: CYP2C9 (gene 1559)
Briefly: LTEA_HepaRG_CYP2C9: Life Technologies and Expression Analysis (LTEA) Assay for CYP2C9 using HepaRG (AID 2283484). The gist of the method:
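HepaRG, 48 h dosing, 8-pt half-log series, top 100 uM, 0.5% DMSO vehicle. Read-out: CYP2C9 transcript by TaqMan qRT-PCR, housekeeping-normalized (ACTB/GAPDH/POLR2A). Gain or loss fitted vs DMSO baseline.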

Read-out in experiment [4]: CYP2E1 (gene 1571)
Briefly: LTEA_HepaRG_CYP2E1: Life Technologies and Expression Analysis (LTEA) Assay for CYP2E1 using HepaRG (AID 2283485). The procedure, abridged:
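Readout is qRT-PCR of CYP2E1 mRNA, normalized to three housekeeping genes and fitted bidirectionally against 0.5% DMSO. HepaRG cells were dosed 48 h at eight concentrations, highest 100 uM with half-log dilutions.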

Read-out in experiment [5]: CYP4A11 (gene 1579)
Briefly: LTEA_HepaRG_CYP4A11: Life Technologies and Expression Analysis (LTEA) Assay for CYP4A11 using HepaRG (AID 2283486). The gist of the method:
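Human hepatic HepaRG cultures receive duplicate 48 h exposures across a concentration-response series topping at 100 uM. Expression changes in CYP4A11 are measured by qRT-PCR relative to DMSO controls.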

Read-out in experiment [6]: Cytochrome P450 3A4 (Homo sapiens) (UniProt P08684)
Briefly: LTEA_HepaRG_CYP3A4: Life Technologies and Expression Analysis (LTEA) Assay for CYP3A4 using HepaRG (AID 2283487). The procedure, abridged:
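HepaRG, 48 h exposure, 8-pt CRC from 100 uM (half-log), 0.5% DMSO, duplicates; serum-free induction medium. Readout: CYP3A4 mRNA, qRT-PCR, ACTB/GAPDH/POLR2A normalization. Bidirectional fit vs DMSO.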

Read-out in experiment [7]: DNA damage-inducible transcript 3 (DDIT3), DDIT3 (gene 1649)
Briefly: LTEA_HepaRG_DDIT3: Life Technologies and Expression Analysis (LTEA) Assay for DNA damage-inducible transcript 3 (DDIT3) using HepaRG (AID 2283488). The procedure, abridged:
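Cells are human HepaRG liver cells treated for 48 h with eight half-log concentrations up to 100 uM in 0.5% DMSO. Transcript levels come from qRT-PCR normalized to three housekeeping genes, with activity fitted in both directions relative to vehicle.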

Read-out in experiment [8]: Pro-epidermal growth factor (Homo sapiens) (UniProt P01133)
Briefly: LTEA_HepaRG_EGF: Life Technologies and Expression Analysis (LTEA) Assay for Epidermal growth factor (EGF) using HepaRG (AID 2283489). The procedure, abridged: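 Concentration-response mRNA assay: HepaRG cells dosed 48 h (max 100 uM, 0.5% DMSO), EGF measured by qRT-PCR and normalized to ACTB/GAPDH/POLR2A.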

Read-out in experiment [9]: Early growth response protein 1 (EGR1) transcription factor, EGR1 (gene 1958)
Briefly: LTEA_HepaRG_EGR1: Life Technologies and Expression Analysis (LTEA) Assay for Early growth response protein 1 (EGR1) transcription factor using HepaRG (AID 2283490). The gist of the method:
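HepaRG, 48 h exposure, 8-pt half-log series from 100 uM, 0.5% DMSO vehicle; EGR1 transcript by TaqMan qRT-PCR (Fluidigm array), housekeeping-normalized; bidirectional fit relative to DMSO baseline.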

Read-out in experiment [10]: Cytochrome P450 3A7 (Homo sapiens) (UniProt P24462)
Briefly: LTEA_HepaRG_CYP3A7: Life Technologies and Expression Analysis (LTEA) Assay for CYP3A7 using HepaRG (AID 2283492). The gist of the method: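 qRT-PCR of CYP3A7 in HepaRG lysates after 48 h treatment; concentration-response (8 points, max 100 uM) analysed bidirectionally relative to 0.5% DMSO controls.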

Read-out in experiment [11]: CYP3A5 (gene 1577)
Briefly: LTEA_HepaRG_CYP3A5: Life Technologies and Expression Analysis (LTEA) Assay for CYP3A5 using HepaRG (AID 2283493). The procedure, abridged: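 Human HepaRG hepatic cells receive 48 h chemical treatment at eight concentrations (half-log steps from 100 uM) in 0.5% DMSO. Expression of CYP3A5 is quantified by Fluidigm qRT-PCR and normalized to three reference genes.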

Read-out in experiment [12]: Fatty Acid-Binding Protein 1 (FABP1), FABP1 (gene 2168)
Briefly: LTEA_HepaRG_FABP1: Life Technologies and Expression Analysis (LTEA) Assay for Fatty Acid-Binding Protein 1 (FABP1) using HepaRG (AID 2283494). The procedure, abridged:
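qRT-PCR readout of FABP1 transcript (normalized to three housekeeping genes) after 48 h chemical exposure of HepaRG cells; eight concentrations, half-log steps, max 100 uM, 0.5% DMSO vehicle; gain or loss fitted relative to DMSO baseline.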

Read-out in experiment [13]: Cytochrome P450 4A22 (Homo sapiens) (UniProt Q5TCH4)
Briefly: LTEA_HepaRG_CYP4A22: Life Technologies and Expression Analysis (LTEA) Assay for Cytochrome P450 4A22 (CYP4A22) using HepaRG (AID 2283495). The gist of the method:
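Concentration-response (8 points, max 100 uM, 0.5% DMSO) in human HepaRG liver cells after 48 h exposure. CYP4A22 mRNA by TaqMan qRT-PCR with housekeeping-gene normalization.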

Read-out in experiment [14]: Cytochrome P450 7A1 (Homo sapiens) (UniProt P22680)
Briefly: LTEA_HepaRG_CYP7A1: Life Technologies and Expression Analysis (LTEA) Assay for Cytochrome P450 7A1 (CYP7A1) using HepaRG (AID 2283496). The procedure, abridged:
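HepaRG, 48 h exposure, 8-pt half-log series from 100 uM, 0.5% DMSO vehicle, duplicates. Readout: TaqMan qRT-PCR mRNA vs three housekeeping genes; bidirectional curve fit against DMSO baseline.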

Read-out in experiment [15]: Glutamate-cysteine ligase catalytic (GCLC), GCLC (gene 2729)
Briefly: LTEA_HepaRG_GCLC: Life Technologies and Expression Analysis (LTEA) Assay for Glutamate-cysteine ligase catalytic (GCLC) using HepaRG (AID 2283498). The gist of the method:
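HepaRG, 48 h exposure, 8-pt half-log series from 100 uM, 0.5% DMSO vehicle; TaqMan qRT-PCR for GCLC mRNA, housekeeping-normalized; bidirectional curve fit vs DMSO baseline.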

Read-out in experiment [16]: growth arrest and DNA damage 45 (GADD45G), GADD45G (gene 10912)
Briefly: LTEA_HepaRG_GADD45G: Life Technologies and Expression Analysis (LTEA) Assay for growth arrest and DNA damage 45 (GADD45G) using HepaRG (AID 2283499). The gist of the method: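 Concentration-response in HepaRG: 48 h dosing, 0.5% DMSO, highest level 100 uM. GADD45G expression by qRT-PCR, normalised to endogenous controls; bidirectional fit to DMSO.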

Read-out in experiment [17]: Glutamate-cysteine ligase regulatory (GCLM), GCLM (gene 2730)
Briefly: LTEA_HepaRG_GCLM: Life Technologies and Expression Analysis (LTEA) Assay for Glutamate-cysteine ligase regulatory (GCLM) using HepaRG (AID 2283500). The procedure, abridged: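 Endpoint is GCLM transcript level by qRT-PCR, normalized to three housekeeping genes, after 48 h chemical exposure of human HepaRG cells (0.5% DMSO vehicle, top 100 uM, half-log dilutions). Fitting was bidirectional relative to DMSO.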

Calls of active or inactive are those of the source. The calls were made as follows: active = hit-call score of the fitted dose curve at least 0.9, where 1 is the maximum; inactive = score below 0.9.

Cytochrome P450 3A7 (Homo sapiens), sequence (P24462 whole entry, looked up): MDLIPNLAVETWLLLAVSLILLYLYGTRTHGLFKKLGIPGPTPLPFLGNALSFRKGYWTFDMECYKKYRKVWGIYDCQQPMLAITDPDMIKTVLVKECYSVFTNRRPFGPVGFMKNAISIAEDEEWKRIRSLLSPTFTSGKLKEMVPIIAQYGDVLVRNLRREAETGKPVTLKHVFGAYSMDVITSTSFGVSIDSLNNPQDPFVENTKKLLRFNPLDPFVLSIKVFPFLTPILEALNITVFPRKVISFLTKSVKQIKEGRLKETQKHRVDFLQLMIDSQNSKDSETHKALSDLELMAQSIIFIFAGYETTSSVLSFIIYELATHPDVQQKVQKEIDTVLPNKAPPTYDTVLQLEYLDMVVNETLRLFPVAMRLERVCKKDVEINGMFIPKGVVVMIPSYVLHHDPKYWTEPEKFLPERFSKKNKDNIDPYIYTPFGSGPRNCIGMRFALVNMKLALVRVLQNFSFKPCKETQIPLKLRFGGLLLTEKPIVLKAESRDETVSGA
Cytochrome P450 3A4 (Homo sapiens), sequence (P08684 whole entry, looked up): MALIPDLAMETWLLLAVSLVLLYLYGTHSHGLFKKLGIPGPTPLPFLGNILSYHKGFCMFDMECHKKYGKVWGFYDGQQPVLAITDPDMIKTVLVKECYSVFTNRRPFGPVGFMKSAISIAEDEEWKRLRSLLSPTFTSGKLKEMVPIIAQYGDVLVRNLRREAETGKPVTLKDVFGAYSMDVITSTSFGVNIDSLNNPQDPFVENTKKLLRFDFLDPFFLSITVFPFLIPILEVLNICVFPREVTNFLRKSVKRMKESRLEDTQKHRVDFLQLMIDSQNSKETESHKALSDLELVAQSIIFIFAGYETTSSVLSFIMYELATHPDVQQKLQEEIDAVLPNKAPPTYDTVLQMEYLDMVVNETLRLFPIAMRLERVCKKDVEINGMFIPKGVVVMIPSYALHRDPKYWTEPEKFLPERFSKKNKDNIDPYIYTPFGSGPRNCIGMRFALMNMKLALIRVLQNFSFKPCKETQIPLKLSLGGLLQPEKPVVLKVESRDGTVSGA

As to `CC(C)C1(C)N=C(c2nc3ccccc3cc2C(=O)O)NC1=O` (stereo not drawn), the figures for the AC50 in experiment [1] and in [6] were 6.39 µM (active) and 18.8 µM (active), respectively. Besides, the call in experiment [2], in [3], in experiment [4], in experiment [5], in experiment [7] and in experiment [8] was inactive. Also, the result in experiment [9], in experiment [10], in experiment [11], in experiment [12], in experiment [13] and in experiment [14] was inactive. For the same compound, the outcome in experiment [15], in [16] and in experiment [17] was inactive.
On to `CC1COC(Cn2cncn2)(c2ccc(Oc3ccc(Cl)cc3)cc2Cl)O1` (stereo not drawn), for which the AC50 in experiment [1] is 9.66 µM (active); in [2], 9.46 µM (active); in [3], 15.7 µM (active); in [4], 8.67 µM (active); in [5] it was 12.9 µM (active); in experiment [6], 23.2 µM (active). The half-maximal activity concentration (AC50) is 12 µM (active) in experiment [7]; 63.2 µM (active) in experiment [9]; 84.1 µM (active) in experiment [11]; 23.3 µM (active) in experiment [12]; 15.5 µM (active) in experiment [13]; 13.8 µM (active) in [14]. For the same compound, the AC50 in experiment [16] was 12.2 µM (active). Further, the result in [8], in experiment [10], in experiment [15] and in experiment [17] was inactive.
Consider `CC(C)Oc1cc(-n2nc(C(C)(C)C)oc2=O)c(Cl)cc1Cl`, for which the AC50 in experiment [1] was 90.5 µM (active); in experiment [2], 86.3 µM (active); in experiment [3], 82.3 µM (active); in [4], 30.8 µM (active); in experiment [5] it was 45.6 µM (active); in [6], 1.04 µM (active). Besides, the AC50 in [7] is 77.7 µM (active); in experiment [12], 19.4 µM (active); in experiment [13], 50 µM (active); in experiment [14], 33.3 µM (active); in [15], 86.2 µM (active); in [16] it was 77.8 µM (active). The AC50 in [17] was 50 µM (active). Further, the compound was classed as inactive in experiment [8], in experiment [9], in [10] and in [11].
For `Cc1cc(Cl)ccc1OCC(=O)O`, the AC50 is 25.5 µM (active) in [1]; 19.9 µM (active) in [2]; 30.9 µM (active) in experiment [4]; 12 µM (active) in [5]; 18.8 µM (active) in [10]; 24.9 µM (active) in [14]. Further, the outcome in experiment [3], in experiment [6], in [7], in [8], in experiment [9] and in [11] was inactive. The compound was classed as inactive in [12], in experiment [13], in [15], in experiment [16] and in [17].

Source of the values: PubChem BioAssay (EPA / NIEHS).
